In the supplement of paper PMC3334620:
Whole data set: some 33,000 sequences, median “E-score (-0.5 to 0.5)” near -0.0034, cut for the highest 2% near 0.25. Shown is part of a subset that was picked to be rich in the highest values.

molecular target: T1, Yap3 (UniProt P38749); test: PBM E-score (8-mer binding enrichment) (E-score (-0.5 to 0.5)); higher = stronger / more preferred TF binding; settings: protein concentration: 100 nM; construct: GST-full length
T1 sequence: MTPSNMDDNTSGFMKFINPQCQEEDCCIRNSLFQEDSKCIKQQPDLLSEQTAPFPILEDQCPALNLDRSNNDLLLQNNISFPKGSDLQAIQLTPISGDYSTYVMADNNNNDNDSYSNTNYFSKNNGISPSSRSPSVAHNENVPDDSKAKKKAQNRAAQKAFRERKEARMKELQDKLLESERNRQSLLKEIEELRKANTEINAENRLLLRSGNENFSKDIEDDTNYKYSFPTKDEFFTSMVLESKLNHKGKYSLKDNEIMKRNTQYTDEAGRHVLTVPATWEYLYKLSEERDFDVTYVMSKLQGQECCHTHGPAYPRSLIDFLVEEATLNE
Procedure, shortened: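 The E-score, a modified Wilcoxon-Mann-Whitney statistic, was computed by the Universal PBM Analysis Suite for every ungapped eight-base word pooled with its reverse complement. Scans behind it were normalised with masliner after bound GST-tagged yeast transcription factors were detected with fluorescent anti-GST. The proteins, at about 100-200 nM, had been applied to universal all-10-mer Agilent arrays made double-stranded by primer extension.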

Sequence	PBM E-score
CATAGCAC	0.0592
CATACTGA	0.136
ATCGAGTC	-0.0569
ATTATCAG	0.0829
AATCGACT	-0.0232
ATGTAAGC	0.264
CGTACCAA	0.21
GCGACAAA	0.0655
CTACCTTC	0.0321
GAAGACCA	-0.105
AAAAACTA	0.256
ACGGAAAT	0.323
AAATTCCA	0.269
GTGACTCA	0.0409
CACCTTCA	0.014
CGCTACTA	0.264
AACGAACA	0.259
AAAATCCA	0.28
ACACCAGG	-0.237
GATTAAAA	0.192
GAGGGATC	-0.253
CTGTAGTA	0.281
AAGTAAAC	0.0216
GGCCCACA	-0.119
GAATTCCA	0.195

Sequence	PBM E-score
ACTAGTTG	-0.0214
AATATATG	0.304
CACATAAC	-0.0392
CTATATAG	0.121
CAGTAGCA	-0.0517
CTCGGTAA	0.053
CCATAATC	0.144
GCTGTAAC	0.0596
GATCAGAC	-0.0877
AGTTGTGG	0.271
TAATAGTA	0.142
ATACCACC	0.086
CTCTATCC	-0.00886
ATGGCCAA	-0.114
ATGCAGAC	-0.0609
CCAATTAA	0.0782
ATAATAAT	0.26
CTGTGATA	-0.106
GTACGTAC	0.0261
ATGGTAAT	0.128
ATCCGTTA	0.284
AATTACTA	0.325
CCCATTGA	-0.0177
AATTGGGT	0.331
ATGCGCCG	0.00281

Sequence	PBM E-score
CCCTGTCC	-0.276
GCATTCAA	0.0939
ATTGAATA	0.256
GGTTCTAA	0.218
GTTAGTAA	0.217
CAATCGGC	-0.0271
ACATCGAT	0.0921
AGAGAAAT	0.142
TCGGGCCA	-0.132
GTTAACAA	0.205
GTGTAGTA	0.0243
CGATCGGC	0.00629
CGAATTTA	0.136
ATTAGGTC	0.286
ATTACCAC	0.136
ATATATCA	0.118
AATTAGAT	0.245
ATGAATGC	0.0737
AGTTGTTA	0.114
TAGGCCCA	-0.198
AACTATAT	0.309
AAACTAAG	0.186
ACTACACG	0.0255
AAGCCTTC	-0.0737
CTCGTAAG	0.257

Sequence	PBM E-score
TAAAATCA	0.142
CCGTGAGA	-0.162
CTTACGTA	0.349
AAGAAAAA	0.059
ATATTAAA	0.378
ACTAATCA	0.255
ACCTATTA	0.11
AGTGCCTC	-0.229
CGGTTTTA	-0.106
AAAATTAG	0.227
AATTTAAT	0.261
CATCGCTA	0.0613
ATTTGTAA	0.373
GTTTGAGA	-0.0917
ACCAATAC	0.0412
ATTTTCGG	0.109
AGAGAAAA	0.0508
AGCAAAGC	0.0118
GAAAACTA	0.16
GTACAGAA	-0.00324
CATGATTC	0.0254
CTAATCTA	0.00845
CTAGTTAA	0.26
CGAAGGTA	0.00763
AACAAGGG	-0.0929

Sequence	PBM E-score
AGACCTGG	-0.0312
CGTAATTC	0.296
CATGACCC	-0.0127
AGTTAGTC	0.0694
CAAATTAG	0.122
CGTCGCTA	0.11
ACAAAATA	0.175
CCGCGCTA	0.137
TCAAACCA	0.165
AGGCCACA	-0.191
AGATCGCG	0.0544
AGATGGAA	-0.0109
CTATGGAG	-0.0464
GTGTAAGA	-0.0287
AGCTACTA	0.0917
CCAGTCTC	-0.22
CGCCACCA	-0.25
CTTTGACC	0.0628
ACTACACA	0.258
TAAGTAGA	0.109
ATCCTCTC	-0.0398
CCGCGCGC	0.0469
AAATAATG	0.24
ATAGTTAA	0.114
AGAGAATA	0.208

Sequence	PBM E-score
ATAAATAC	0.325
ATCTTTCA	0.207
GCGTATTA	0.148
TACATGTA	0.255
ATTAAGGC	0.0716
AATATCTC	0.263
GCACGTAA	0.0393
AGATAGGC	-0.0411
CCCCGTCG	-0.309
AGACAATC	0.129
ATTTGACG	0.138
GAATATTC	0.194
CATGCTTC	-0.024
GCAATATA	0.216
CAAGTACA	-0.0722
ACGCGTTG	-0.027
ACACATAG	-0.0796
AATGGTCA	0.26
CCTATTAC	0.176
AGGAAGAT	0.13
AACTTGCA	0.108
ATAGATTA	0.348
AATTATTA	0.311
ATCTACTA	0.185
ACGTCTCT	-0.138

Sequence	PBM E-score
CAGTAATG	0.0685
CCGAGCGC	0.00891
GCAAACAC	-0.0377
ACCTCCTC	-0.145
CCTGTTCC	-0.0284
GTTCGTAA	0.192
CTTAGGTC	-0.0924
ATATATGA	0.185
ACCCTGTA	0.00489
ACATTACT	0.213
ACATTTTC	0.125
GGGCTCCA	-0.262
GGAGAAGA	-0.148
ATTTAGCC	0.0798
CGCTCAAG	-0.114
CATCGCGA	0.112
TAAAATGA	0.23
CTAAAATA	0.148
GAGTCTAA	0.00387
GCCGATCA	0.00289
CTAGTAAA	0.0933
ATCGTGGG	0.11
CGTGACAG	-0.154
CTTAATAC	0.0534
AAGGTAAC	0.121

Sequence	PBM E-score
AACATCTC	0.08
AATTTTTA	0.252
ATACTAAA	0.188
ACTTATTC	0.162
ATAAATAA	0.307
CATCGCAC	-0.0244
AACGTAAT	0.353
AATAAAAT	0.239
CATGTAAC	0.0356
TGGCCACA	-0.0477
CAACAGGG	-0.116
TAGTCTCA	-0.034
ACGCAAGT	-0.0875
AGACAATA	0.339
ACATTTAA	0.221
CAGGTTAC	0.0255
CAATTATA	0.167
AAATTTAC	0.219
CGCGATTC	0.198
